Test results published in PubChem BioAssay AID1578 (Sanford-Burnham Center for Chemical Genomics, 2009).
Out of some 290,000 compounds screened, about 3,000 (1%) were called active. Only a selection was taken, and actives are over-represented in it overall. A number with no mark means an inactive call. Cut-off read from the data, not from the text of the source: active = inhibition mostly above about 36% (no sharp cut-off); inactive = mostly below about 34%.

Experiment: NOD1 signaling inhibitors, primary screen, cell-based, luminescence, uHTS (AID 1578);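 note: HEK-293T reporter cells stimulated with the NOD1 agonist gamma-tri-DAP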
Settings: NOD1-driven NF-kB luciferase reporter cells, at 4 µM, active compounds read high

| Structure (SMILES) | inhibition |
| --- | --- |
| CC1CCc2c(sc(NC(=O)c3ccco3)c2C(=O)O)C1 (configuration not stated) | 14.4% |
| CC(Oc1ccccc1)c1ccnc2nc(/N=C/N(C)C)nn12 (configuration not stated) | -24.9% |
| CC(C)Oc1ccc(Cc2n[nH]c(=S)n2Cc2ccccc2)cc1Cl | -44.3% |
| CCOc1ccc(C(=O)C(CN2CCOCC2)c2ccccc2)cc1 (configuration not stated) | -28.1% |
| O=C(COC(=O)c1cc([N+](=O)[O-])ccc1Cl)NC1CCCC1 | 1.2% |
| CN(C)S(=O)(=O)c1cccc(NC(=S)N/N=C/c2cc(Br)ccc2O)c1 | -11.2% |
| Cc1cc(NC(=O)OC2CCCCC2)ccc1[N+](=O)[O-] | -54.1% |
| Cn1c(=O)c2c(nc(N/N=C/c3ccc(OC(=O)c4ccco4)cc3)n2Cc2ccccc2)n(C)c1=O | 26.6% |
| OCCCCCNc1ncnc2ccccc12 | 45.8% (active) |
| CCc1ccc(CNC(=O)CCS(=O)(=O)Cc2ccccc2F)cc1 | 3.9% |
| COc1ccc(NC(=O)Cn2c3ccc(OC)cc3c3nc4n(c(=O)c32)CCS4)cc1 | -15.9% |
| COC(=O)c1c(N)sc(C(=O)NCCc2ccccc2)c1C | 69.8% (active) |
| COc1ccc(NC(=O)c2ccccc2NS(=O)(=O)c2ccc(C)cc2)c([N+](=O)[O-])c1 | 58.5% |
| Cc1ccc2nc(NC(=O)c3ccccc3F)sc2c1 | -69.7% |
| CCOC(=O)CN1C(=O)S/C(=C\c2ccc3c(c2)OCO3)C1=O | 16.9% |
| O=C1OCCC1Sc1nnc(-c2ccc3c(c2)OCO3)o1 (configuration not stated) | -4.4% |
| Cc1ccc(S(=O)(=O)/N=C(\CN2CCCCC2)N2CCOCC2)cc1 | 10.8% |
| O=C(CCCCCn1c(=S)[nH]c2ccc(N3CCOCC3)cc2c1=O)NCc1ccccc1 | 2.3% |
| COC(=O)c1cc(CNC(=O)c2ccc(N3CCCC3)c([N+](=O)[O-])c2)ccc1OC | -43.2% |
| Cc1ccc(S(=O)(=O)NC(=O)Nc2ccccc2)cc1 | -30.4% |
| Cc1cc(C(=O)COC(=O)c2ccc3c(c2)OCO3)c(C)n1Cc1cccs1 | -27.2% |
| Cc1cc(N)c2ccccc2n1 | -45.9% |
| C(=C\c1ccc2ccccc2n1)/c1ccccc1 | 0% |

| Structure (SMILES) | inhibition |
| --- | --- |
| CCSc1nnc(NC(=O)c2cccc(S(=O)(=O)N(C)c3ccccc3)c2)s1 | -5.2% |
| CCCC(=O)NCCc1nc2ccccc2n1CCC | -14.2% |
| CCC(=O)c1ccc(Oc2ccc(C(=O)c3ccc(C)cc3)cc2[N+](=O)[O-])cc1 | 40.1% |
| O=S(=O)(Nc1nc2ccccc2[nH]1)c1ccc2ccccc2c1 | 56.9% |
| Cc1c(Cc2ccccc2)c(=O)n2c([nH]c3ccccc32)c1C#N | 90.3% (active) |
| Cc1cccc(NS(=O)(=O)c2ccc(NC(=O)N3CCCCC3)cc2)c1 | 22.5% |
| COc1ccc(OC)c(/C=N\NC(=O)c2c(C)nc3cc(C)ccn23)c1 | -8.5% |
| CCc1ccc(NC(=O)CN2CCCN(S(=O)(=O)c3ccc(F)cc3)CC2)cc1 | -21.6% |
| COc1ccc2nc(C)cc(N3CC(C)OC(C)C3)c2c1 (configuration not stated) | 8.1% |
| CCOc1ccc(/C=C/c2c([N+](=O)[O-])c(=O)n(C)c(=O)n2C)cc1 | -27.7% |
| Cn1c(=O)c2[nH]c(COc3ccc(C(C)(C)C)cc3)nc2n(C)c1=O | 34.1% (active) |
| Cc1cccc2nc(-c3ccccc3)nc(N3CCC(O)(c4ccc(Cl)cc4)CC3)c12 | -4.5% |
| O=C(CSC1=NC(=O)C(Cc2ccccc2)C(=O)N1)NC1CCCCC1 (configuration not stated) | -8.3% |
| COc1ccc(NC(=O)c2ccc(-c3csc(C)n3)cc2)cc1 | -5.5% |
| CNc1ccccc1C(C)(C)c1cc(-c2cccc([N+](=O)[O-])c2)no1 | -54.1% |
| Cc1ccc(N=Nc2[nH]c3ccccc3c2O)cc1 | -16% |
| CC(Cc1ccccc1)C(=O)NCc1ccncc1 (configuration not stated) | -26.7% |
| COc1ccc(OCCn2c(NC(=O)c3ccco3)nc3ccccc32)cc1 | 9.1% |
| COC(=O)c1cc(C)sc1NC(=O)CCCC(=O)O | -19.8% |
| Cc1cc(-n2c(C)cc(C(=O)CCl)c2C)no1 | 46.4% (active) |
| O=C(COc1ccccc1)NCc1ccc(-n2cccc2)cc1 | -34.8% |
| Cc1c(Cl)cccc1NC(=O)Nc1ccccc1C(N)=O | -30% |
| CC(C)(C)OC(=O)CNC(=O)c1nc[nH]c1C(=O)NCc1ccc(CNC(=O)OC(C)(C)C)cc1 | -14.2% |

| Structure (SMILES) | inhibition |
| --- | --- |
| Nc1nnc(/C=C/c2ccccc2)s1 | -41.9% |
| COc1cc(C(=O)Nc2ccc(Nc3ccccc3)cc2)cc(OC)c1OC | -1.1% |
| Cc1ccccc1OCCCC(=O)Nc1nccs1 | 6.5% |
| CCNC(=O)Cc1c(OC)ccc2cc(Br)ccc12 | -58.1% |
| Cc1ccnc(NC(=O)/C=C/c2ccccc2[N+](=O)[O-])c1 | -40.4% |
| C=CCOn1c(=O)c(-c2ccc(F)cc2)[n+]([O-])c2ccccc21 | 3.1% |
| COc1cc(NC(=O)CSc2nnc(-c3cc(C)on3)o2)cc(OC)c1 | 9.9% |
| O=c1[nH]c(C2CCN(S(=O)(=O)Cc3ccccc3)CC2)nc2c1nnn2Cc1cccc(Cl)c1 | -7.8% |
| COc1cc2c(cc1OC)C(c1ccc(-c3ccc(Cl)c(Cl)c3)o1)=NCC2 | 63.1% |
| Cc1ccc(NC(=O)c2ccc(Nc3c([N+](=O)[O-])cc([N+](=O)[O-])cc3[N+](=O)[O-])cc2)cc1 | 4.8% |
| COC(=O)[C@@]1(Cc2ccccc2)[C@@H]2C(=CC(=O)[C@H]2CC(=O)C(=O)N(C)C)CN1C(=O)c1ccccc1 | 47.7% |
| O=C(Cc1ccccc1)NCc1ccc(-n2cccc2)cc1 | 48.6% (active) |
| CCC(C)Oc1cc(-c2ccnc(Nc3cccc(Cl)c3)n2)ccn1 (configuration not stated) | 47% (active) |
| CC1CCCC(NC(=O)Cc2ccc(Br)cc2)C1C (configuration not stated) | -21.4% |
| CCOC(=O)c1[nH]c(C)c(C(=O)OCC)c1C | -5.4% |
| Cc1ccc(Nc2nc(N)nc(CN3CCCCCC3)n2)c(C)c1 | -23.1% |
| FC(F)(F)COc1nc(N2CCOCC2)nc(N(c2ccccc2)c2ccccc2)n1 | -30.9% |
| Cc1ccc([N+](=O)[O-])cc1NC(=O)CN(C1CCCCC1)S(=O)(=O)c1ccc(Cl)cc1 | -5% |
| COc1ccc(C(=O)C[n+]2ccc(N)c(C)c2C)cc1 | 59.4% (active) |
| O=C(c1ccc(S(=O)(=O)Cc2cc(F)ccc2F)c([N+](=O)[O-])c1)N1CCCC1 | 5% |
| Cc1cc(C)n(C(=O)/C(C#N)=C/N(C)C)n1 | -47.6% |
| COc1ccc(C(O)c2nc3ccccc3n2C)cc1OC (configuration not stated) | 33.1% |
| C=C1C(=O)O[C@H]2[C@H]1[C@@H](O)CC(=C)[C@@H]1CC(=O)[C@@H](C)[C@H]21 | 9.7% |

| Structure (SMILES) | inhibition |
| --- | --- |
| Cc1cccc(C)c1OCCNC(=O)c1ccc2ccccc2n1 | 53.9% |
| Cc1cccc(N2CCN(C(=O)c3ccc4nc(-c5ccco5)c(-c5ccco5)nc4c3)CC2C)c1 (configuration not stated) | 60.5% (active) |
| CCC1Oc2ccc(C)cc2N(CC(=O)N(Cc2cccnc2)Cc2ccc(C)o2)C1=O (configuration not stated) | -12.7% |
| CCCCOC(=O)c1cccnc1 | 9.9% |
| NC(=O)c1c(NC(=O)c2ccccc2Cl)sc2c1CCC2 | -50% |
| O=C(CCl)c1ccc2c(c1)CCN2C(=O)C1CCCCC1 | 13% |
| COc1ccc(-c2csc3nc(-c4cccnc4)nc(N4CCC(C(N)=O)CC4)c23)cc1OC | 23.4% |
| COc1ccc(NC(=O)CCC(=O)Nc2nnc(CC(C)C)s2)cc1Cl | -5.8% |
| Cc1ccc(N2CC(C(=O)N3CCCc4ccccc43)CC2=O)cc1 (configuration not stated) | -10.4% |
| Cc1ccc(S(=O)(=O)c2nc(S(C)(=O)=O)sc2N2CCCCCC2)cc1 | 32.4% |
| COc1cc(/C=C/C(=O)OCC(=O)Nc2cc(C)c(C)cc2[N+](=O)[O-])ccc1O | -8.4% |
| CC12CN3CCN(CC(C3)C1(O)CN1CCOCC1)C2 (configuration not stated) | -10.8% |
| CCOC(=O)COn1c(=O)c(-c2ccccc2)[n+]([O-])c2ccccc21 | 0.2% |
| CCOC(=O)c1c(CCl)nc2ccccc2c1-c1ccccc1 | 19.7% |
| Cc1[nH]n2c(=O)cc(C(C)(C)C)nc2c1-c1ccccc1 | 85.3% (active) |
| O=C(CCl)N1CCN2C(=O)c3ccccc3C12c1ccc(Cl)cc1 (configuration not stated) | 87.1% (active) |
| C=CCN=c1scc(-c2ccc3c(c2)NC(=O)CO3)n1/N=C(\C)c1ccccn1 | 50.6% (active) |
| CCn1cc(C(=O)OCC(=O)c2cc(C)n(-c3ccccc3F)c2C)c(=O)c2ccc(C)nc21 | 10.8% |
| COc1ccc(C(=O)NCc2ccc(-c3nc4ccccc4s3)cc2)cc1OC | -86.1% |
| CCN(CCCNC(=O)CN1C(=O)COc2ccccc21)c1cccc(C)c1 | 14.9% |
| O=C(O)Cn1cc(C(=O)C2CC2)c2ccccc21 | -13.5% |
| CCN(CC)S(=O)(=O)c1ccc(N/N=C(\C)c2ccncc2)c([N+](=O)[O-])c1 | 31% |
| CCS(=O)(=O)N1CCN(S(=O)(=O)c2ccc3c(c2)OCCO3)CC1 | 24.1% |
